Measured values published in PubChem BioAssay AID504329 (Southern Research Specialized Biocontainment Screening …, 2011).
In all, about 340,000 compounds went through this assay and about 1,000 (0.29%) were called active. Only a sample is shown. Measured potencies and affinities stand elsewhere. A number with no mark means an inactive call. Rule as the data show it: inconclusive = inhibition above about 27% without an active follow-up result; inactive = below that.

assay: NS1A inhibition, H1N1 influenza, cell based functional assay (AID 504329); details: percent inhibition, at 12.5 µM, stronger effect = higher value

SMILES	inhibition [%]
CC(C)(C)CN1CCNC[C@H]1Cc1cccc2ccccc12	4.41
CNCC(O)c1cc(OCc2ccccc2)c(OCc2ccccc2)cc1F (configuration not stated)	2.8
Cc1cc(Nc2cccc(F)c2)n2c(n1)nc1ccccc12	-4.78
CC(Sc1nnc(C2CC2)n1C1CC1)C(=O)c1ccc(F)cc1 (configuration not stated)	-11.2
Clc1cccc(Cl)c1CSc1nnc([C@@H]2CCCN2)o1	-1.85
CC(=O)N1CCN(C(=O)COC(=O)CNC(=O)c2ccccc2C)CC1	-1.13
Cc1ccc(CNCC(O)(c2ccccc2)c2ccc(Cl)cc2)cc1 (configuration not stated)	6.37
Cn1c(SCC(=O)N2CCCC2=O)nnc1-c1ccccc1F	6.14
CN(C)c1ccc(C=c2c3ccccc3n3c2c2ccccc2[n+]3C)cc1	21
CN(C)c1ccc(/C=C2\CCCc3c2nc2ccccc2c3C(=O)O)cc1	2.2
COc1cc(C=c2c3ccccc3n3c2cc(-c2ccccc2)[n+]3C)cc(OC)c1OC	6.14
CCOC(=O)c1cccc(NC(=O)c2ccc(N(C)C)cc2)c1	5.77
COc1ccc(C(=O)c2ccc(N(C)C)cc2)c2ccccc12	11.2
C[n+]1c(-c2ccccc2)cc(-c2ccc(O)cc2)cc1-c1ccccc1	-0.313
CN(C)c1ccc(/C=C/c2nc3ccccc3c(=O)n2-c2ccc(C(=O)O)cc2)cc1	-25.3
CCOC(=O)c1cc2c(C)n(-c3ccc(N(C)C)cc3)c(C)c2cc(C(=O)OCC)c1=O	-3.74
COc1ccc(C)cc1NS(=O)(=O)c1ccc2c(c1)N(C)CCO2	3.31
COC(=O)C1CN(C(=O)c2ccc(OC(F)F)cc2)c2ccccc2O1 (configuration not stated)	8.47
CN(CC(=O)Nc1ccccc1Cl)CC(=O)N1CCc2ccccc21	-8.6
CCOc1ccc(CC(=O)Nc2nccs2)cc1OCC	-1.94
C=CCNc1nc(N)c([N+](=O)[O-])c(Nc2cccc(Cl)c2)n1	3.17
CC(C)=CC(=O)Nc1nnc(-c2ccccc2C)s1	-8.76
O=C(CNCc1cccc(Cl)c1)N1CCc2ccccc2C1	-4.83
O=C(CNCc1ccc(Cl)cc1)N1CCc2ccccc2C1	-2.57
Cc1ccnc(Nc2nc3ccccc3o2)n1	-3.68

SMILES	inhibition [%]
Oc1ccccc1/C=N/Nc1nc2ccccc2o1	12
COc1cc(/C=N/Nc2nc3ccccc3o2)cc(OC)c1O	1.3
C/C(=N\Nc1nc2ccccc2s1)c1cccs1	-10
CN(C)c1ccc(/C=N/Nc2nc3ccccc3o2)cc1	-0.4
CC(=NNc1nc2ccccc2s1)c1ccncn1	6.3
CCCN1CCC(N(C)CCc2ccc(OC)c(OC)c2)CC1	-5.4
CCOC(=O)C1=C(C)N(C[C@@H]2CC[C@@H](Cc3ccc(-c4ccccc4)cc3)O2)C(=O)NC1c1ccc(Cl)cc1 (some centres not stated)	-4.34
Cc1cccc(C)c1NC(=O)COC(=O)COc1ccc2c(C)cc(=O)oc2c1	10.5
COc1ccccc1-n1nnnc1SCC(=O)NCC1CCCO1 (configuration not stated)	-3.64
Cc1cccc(NC(=S)N(CCCN2CCOCC2)Cc2cn(C)c3ccccc23)c1	4.41
Cc1cc2c(cc1C)N(C(=O)CSC1=NCCS1)C(C)(C)c1ssc(=S)c1-2	14.7
CC1(C)c2ssc(=S)c2-c2ccccc2N1C(=O)c1ccco1	2.72
Cc1ccc2c(c1)-c1c(ssc1=S)C(C)(C)N2C(=O)CN1C(=O)c2ccccc2C1=O	28.5
CCOc1ccc2c(c1)-c1c(ssc1=S)C(C)(C)N2C(=O)CSC1=NCCS1	20
CCOC(=O)c1c(NC(=O)c2ccc(N3C(=O)[C@@H]4[C@H](C3=O)[C@H]3C=C[C@@H]4C3)cc2)sc2c1CCCC2	-7.09
CC(C)C(=O)Nc1ccc(NC(=S)NC(=O)c2ccccc2F)cc1	1.28
O=S(=O)(NCCc1cn2ccccc2n1)c1ccc2c(c1)CCCC2	25.4
S=C(CN1CCCC1=S)NCCc1ccccc1	-5.27
Cc1[nH]c2ccccc2c1CCNS(=O)(=O)c1ccc(S(N)(=O)=O)cc1	23.3
CN(Cc1ccc(Cl)c(Cl)c1)C(=O)c1ccccc1SCC(=O)N1CCCC1	-4.06
CN(C)Cc1c(C(=O)N/N=C/c2ccncc2)nnn1-c1nonc1N	6.41
Cc1ccc(S(=O)(=O)N2[C@@H](c3cccc(C)c3)C(C(=O)O)=C[C@H]2CC2CCCC2)cc1	8.82
Cc1ccc(-n2nnnc2SCC(=O)Nc2ccccc2N2CCCCC2)cc1C	-1.34
Cc1cc(C)nc(NC(N)=NCCc2ccccc2)n1	-1.52
CCCCSCCCNC(=O)C1CCC(CNS(=O)(=O)c2ccccc2)CC1 (configuration not stated)	-20

SMILES	inhibition [%]
COc1ccc(NC2c3ccccc3C(=O)N2Cc2ccc3c(c2)OCO3)cc1 (configuration not stated)	5.36
COc1cc(NC2c3ccccc3C(=O)N2Cc2ccc3c(c2)OCO3)cc(OC)c1 (configuration not stated)	-1.58
O=C(NCCN1CCCCC1)Nc1ccc(Br)cc1	-24.7
N#Cc1cc(N2CCCCC2)c([N+](=O)[O-])cc1C#N	9.08
O=[N+]([O-])c1cc(F)c(N2CCCCC2)cc1N1CCOCC1	10.6
O=C(CSc1n[nH]c(=O)[nH]c1=O)Nc1ccccc1C(=O)c1ccccc1	-9.72
Cc1ccc(NC(=O)CCC(=O)Nc2ccc(C)cc2)cc1	4.02
CCCCC(=O)Nc1ccc(F)c(Cl)c1	0.54
Cc1cccc(C)c1NC(=O)CCCCCC1NC(=O)NC1C (configuration not stated)	24.2
CCc1cccc(NC(=O)CCSCCC(=O)Nc2cccc(CC)c2)c1	14.8
CCc1cccc(NC(=O)CCCN2C(=O)NC(C)(C)C2=O)c1	-6.41
CCC(=O)Nc1ccc(F)c(Cl)c1	-2.47
COC(=O)CCCCC1SCC2NC(=O)NC21 (configuration not stated)	1.31
O=C(O)CCCCC1SCC2NC(=O)NC21 (configuration not stated)	22.1
COc1ccc(C(C(=O)NC2CCCC2)N(CCN(C)C)C(=O)c2snc(C(N)=O)c2N)cc1 (configuration not stated)	-6.89
O=C(Cc1ncc(C(F)(F)F)cc1Cl)NC1CC1	-2.28
O=C(Cc1cccc(C(F)(F)F)c1)N1CCN(CC(=O)N2CCCC2)CC1	-1.65
CCCNC(=O)CN(c1cccc(F)c1)S(C)(=O)=O	-3.24
COC(CNC(=O)CN1CCN(Cc2ccccc2F)C1=O)OC	-6.42
COc1ccc(NC(=O)CN2CCN(CC(=O)Nc3ccc(F)cc3)CC2)c(OC)c1	-6.91
O=C(COC(=O)c1ccc(O)cc1)NCC1COc2ccccc2O1 (configuration not stated)	-6.24
Cc1nn(CC(=O)NC(=O)c2ccccc2)c(C)c1[N+](=O)[O-]	-12.3
COc1ccc(CC(=O)OC2CCCN(C)C2)cc1 (configuration not stated)	2.07
Cc1c(F)cccc1NC(=O)CCC(=O)O	22.1
Cc1c(F)cccc1NC(=O)CSCC(=O)Nc1ccccc1	-20.1

SMILES	inhibition [%]
CC1NC(=O)NC1CCCCC(=O)O (configuration not stated)	8.09
O=C(CCCCC(=O)Nc1ccc(F)cc1)Nc1ccc(F)cc1	-8.93
O=C(CCCCCN1C(=O)c2ccccc2C1=O)Nc1ccc(F)cc1	15.1
CCCCCC1NC(=O)NC1CCCCCC(=O)O (configuration not stated)	0.19
COc1ccc(NC(=S)NCCc2ccc(S(N)(=O)=O)cc2)c(OC)c1	0.63
Cc1ccc(C)c(OCCn2cc(/C=C(\C#N)C(=O)NCC3CCCO3)c3ccccc32)c1 (configuration not stated)	5.75
O=C(COC(=O)Cc1ccc(Cl)cc1)Nc1ccc(OC(F)F)cc1	-4.03
COc1cc(CN2C(=S)NC(C)(C)CC2(C)O)cc(OC)c1 (configuration not stated)	-3.29
Cc1cc(C)n(Cc2ccc(C(=O)Nc3cccc(Br)c3)o2)n1	26.6
O=C(C[n+]1ccc(C(=O)N/N=C/c2ccc(O)cc2)cc1)c1ccccc1	2.67
O=C(N/N=C/c1coc2ccccc2c1=O)c1cc(Br)c(O)c(Br)c1	-7.78
O=C(N/N=C/C1C(c2ccccc2)C1(Cl)Cl)c1cccc(Br)c1 (configuration not stated)	-5.72
O=C1C(Cc2ccc(O)cc2)NC(=S)N1c1ccccc1 (configuration not stated)	2.29
C=CCN1C(=O)/C(=C\c2ccc(C)cc2)N=C1SCC(=O)NCCC	-5.98
C/C(=N\NC(=O)c1ccn(C)n1)c1cccc(NC(=O)c2ccncc2)c1	10.3
COC(=O)C1=C(O)CSC1=Nc1ccc(C)cc1	-6.3
CCc1nn2cc(C(=O)c3ccccc3O)cnc2c1-c1ccc(F)cc1	14.5
O=[N+]([O-])c1ccc(/C=C/c2ccc3cccc(O)c3n2)cc1	-0.58
O/N=C/c1ccc2cccc(O)c2n1	1.88
CCOc1ccc(OCCC(=O)NNC(=O)c2ccccc2Cl)cc1	-2.63
CCN(CC)CCNC(=O)c1cc(Sc2nnc(C)s2)nc2ccccc12	-9.1
COc1cc2[nH]c(=O)n(Cc3ccc(C(=O)NCCCN4CCC(C)CC4)cc3)c(=O)c2cc1OC	4.01
